# An excerpt weighted towards active compounds, which were near 18% of everything screened.
# TDP1 block: qHTS Assay for Inhibitors of Tyrosyl-DNA Phosphodiesterase (TDP1); recombinant TDP1, AlphaScreen DNA substrate cleavage; Tyrosyl-DNA phosphodiesterase 1 (Homo sapiens), Q9NUW8; 0.28% of 350,000 active; Potency, µM (top dose mostly 130 µM), inactives show at the top dose activity change, negative = inhibition, usual class: inhibitors; also: potency is read from the fitted curve at half-maximal effect; nearly all actives have a fitted effect of over 40% in size
# Target sequence (Q9NUW8 whole entry, looked up): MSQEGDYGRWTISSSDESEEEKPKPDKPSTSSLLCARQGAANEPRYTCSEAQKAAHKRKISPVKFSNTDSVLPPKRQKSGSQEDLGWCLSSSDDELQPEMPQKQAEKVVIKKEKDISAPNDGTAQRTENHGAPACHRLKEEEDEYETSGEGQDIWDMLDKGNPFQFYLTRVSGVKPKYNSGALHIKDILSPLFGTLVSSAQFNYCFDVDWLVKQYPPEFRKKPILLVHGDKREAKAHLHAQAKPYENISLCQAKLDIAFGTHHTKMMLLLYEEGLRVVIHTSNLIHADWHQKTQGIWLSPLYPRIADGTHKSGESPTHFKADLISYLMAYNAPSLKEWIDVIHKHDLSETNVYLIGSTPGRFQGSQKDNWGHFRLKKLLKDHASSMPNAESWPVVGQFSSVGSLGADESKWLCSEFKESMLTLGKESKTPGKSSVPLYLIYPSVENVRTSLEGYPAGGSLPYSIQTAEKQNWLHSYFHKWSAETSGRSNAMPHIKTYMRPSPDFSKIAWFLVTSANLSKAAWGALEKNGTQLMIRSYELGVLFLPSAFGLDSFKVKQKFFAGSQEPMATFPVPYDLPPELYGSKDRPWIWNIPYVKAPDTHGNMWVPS
#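 Steps: enzyme plus compound, 15 min RT; add biotin/phosphotyrosine-FITC oligonucleotide (15 nM final), react 5 min; add donor/acceptor beads (10 ug/ml final), 10 min; read AlphaScreen. Tdp1 at 1 nM final.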
# DT40 TDP1 CPT: qHTS for Inhibitors of human tyrosyl-DNA phosphodiesterase 1 (TDP1): qHTS in cells in presence of CPT; 12% of 420,000 active; AID 686979, 2013; Potency, µM (doses to about 46.2 µM), inactives show at the highest dose activity change, negative = growth inhibition, usual class: inhibitors; chicken DT40 Tdp1-/-;hTDP1 cells + 20 nM CPT, ATP luminescence, 48 h; also: potency is read from the fitted curve at half-maximal effect; nearly all actives have a fitted effect of over 55% in size
#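 Chicken DT40 Tdp1-/- cells stably complemented with human TDP1 were seeded at 400 cells/well in medium containing 20 nM camptothecin, exposed to pin-transferred compounds, and grown at 37 °C for at least 48 hr. Viability was read as ATP luminescence.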
# DT40 TDP1 no CPT: qHTS for Inhibitors of human tyrosyl-DNA phosphodiesterase 1 (TDP1): qHTS in cells in absence of CPT | DT40 Tdp1-/- hTDP1 cells, no CPT, ATP luminescence, 48 h | Potency, µM (titrated, usually from 46.2 µM), without a hit: at the top dose activity change, negative = growth inhibition, most hits filed as inhibitors | 15% of 420,000 active | AID 686978, 2013; also: potency is read from the fitted curve at half-maximal effect; nearly all actives have a fitted effect of over 55% in size
#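 Chicken DT40 Tdp1-/- cells stably complemented with human TDP1 were seeded at 400 cells/well with DMSO in place of 20 nM camptothecin. After compound pinning, cells grew at least 48 hr at 37 °C; viability read by CellTiter-Glo luminescence.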
# Six1-Eya2 inh: qHTS Assay for Inhibitors of the Six1/Eya2 Interaction. 0.56% of 360,000 active. AlphaScreen GST-Six1/His-Eya2 binding, biochemical; hits give low values. AID 651725, 2012. activity change, % (concentration not given with the values); in the data active = activity change below about -65%; inconclusive = mostly about -30% to -63%
#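 GST-Six1 + His-Eya2 (5X stock: 250/500 nM); Tris pH 8.0, 300 mM NaCl, 0.05% BSA, 0.02% Tween 20; GSH donor/Ni acceptor beads; 1 h 37 °C dark; AlphaScreen readout.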
# CtBP-E1A blk: qHTS Assay for Inhibitors of the CtBP/E1A Interaction; CtBP / adenovirus E1A interaction (AlphaScreen); AlphaScreen GST-E1A/His-CtBP binding, 1536-well; hits give low values; activity change, % (no concentration beside the values); 0.49% of 340,000 active; AID 651724, 2012; in the data active = activity change below about -65%; inconclusive = mostly about -30% to -63%
#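 In 5 uL wells, 23 nL compound meets equimolar GST-E1A and His-CtBP (5X stock 125 nM each) for 2 h, 37 °C. Beads (5X, 50 ug/mL) then 1 h, 37 °C, dark.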
# IL1B secr inh: qHTS for Inhibitors of Inflammasome Signaling: IL-1-beta AlphaLISA Primary Screen; AID 743279, 2014; activity change, % at 57.5 µM; 4.7% of 360,000 active; THP-1 LPS/ATP IL-1B secretion, AlphaLISA, 16 h; hits give low values; in the data active = activity change below about -50%; inconclusive = mostly about -30% to -49%
#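 Secreted IL-1B measured by AlphaLISA bead assay after 16 h compound exposure of THP-1 cells; compounds (final up to 57.5 uM) added 1 h before LPS (250 ng/mL) and ATP (1.25 mM) stimulation; lower signal means less secretion.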
# An asterisk follows results filed as active; ? = inconclusive; . = no result shown; [ ] = another dose, or the depositor's remark. Unless noted, calls follow the shape of the dose curve; as a rule, active = well fitted curve in the direction sought with a large enough effect; inconclusive = small, poorly fitted or top-dose-only effect, or another doubt; inactive = no such curve, though single readings can be large; an effect the other way counts as inactive or inconclusive. % is scaled to controls: 0 for no effect and ±100 for the full control effect.
SMILES,TDP1 block,DT40 TDP1 CPT,DT40 TDP1 no CPT,Six1-Eya2 inh,CtBP-E1A blk,IL1B secr inh
O=C(C1=C(O)C(=O)N(CC2CCCO2)C1c1ccccc1[N+](=O)[O-])c1ccco1 (centres undefined),.,12%,-20%,10,5,13
CS(=O)(=O)c1ccccc1C(=O)N(CCC1=CCCCC1)c1c(N)n(Cc2ccccc2)c(=O)[nH]c1=O,14%,29µM*,?,2,-2,-5
CCC(=O)Nc1nnc(Sc2ccc(N(C)C)cc2)s1,45µM*,-6%,-1%,-5,10,15
COc1ccc(C2CC3(O)NC(=O)C(C#N)(C3C)C2(C#N)C#N)cc1 (centres undefined),1%,1%,10%,-1,.,-5
COC(=O)Nc1ccc(SCC(=O)c2ccccc2)cc1,2%,-28%,-22%,0,-2,-12
O=[N+]([O-])c1ccc(OCCn2cncn2)cc1,.,10%,2%,6,.,16
Clc1ccc(-n2nnnc2-c2cnc(-c3ccncc3)nc2-c2cccs2)cc1,14%[56.1 µM],?,?,-15,-4,-28
CCCCCC(=O)Nc1ccc(N2CCN(CC)CC2)c(Cl)c1,6%,35µM*,?,20,41,-7
COc1cccc(N2CCN(C(=O)c3ccc(CS(=O)c4ccccc4C)o3)CC2)c1 (centres undefined),6%,0.52µM*,0.58µM*,-10,-3,28
O=C(CCc1ccccc1)Nc1nc2n(n1)C(c1ccc(Cl)cc1)CC(=O)N2 (centres undefined),7%,-9%,-33%,18,0,2
CCNC(=O)Nc1nc2ccccc2s1,1%,-1%,8%,2,10,0
CCOC(=O)c1c(C)[nH]c(C(=O)CN2C(=O)NC(C)(c3ccc(C)cc3)C2=O)c1C (centres undefined),2%,?,23µM*,-13,-10,-8
CCS(=O)(=O)c1nc(S(=O)(=O)c2ccc(C)cc2)c(NC(C)c2ccccc2)s1 (centres undefined),3%,?,?,.,.,.
CCOc1cc(N2CCOCC2)c(OCC)cc1NC(=O)[C@H](C)N1C(=O)C2CC=CCC2C1=O (some centres undefined),-4%,-3%,12µM*,1,-2,28
Cc1cccc(-c2noc(CN(C(=O)c3ccc4c(c3)OCO4)C(C)C)n2)c1,9%,18µM*,?,3,8,-13
CCOc1cccc(-c2nnc3sc(-c4cccs4)nn23)c1,4%,15µM*,13µM*,-1,-4,-13
COc1ccc(-c2csc(NC(=O)C3CC(=O)N(Cc4ccccc4)C3)n2)cc1OC (centres undefined),7%,?,?,-27,-26,-59*
COc1ccc(C(=O)c2ccccc2)cc1Br,-4%,-17%,0%,23,24,-53*
CCOP1(=O)C=C(Sc2ccc([N+](=O)[O-])cc2[N+](=O)[O-])C(C)(C)O1 (centres undefined),.,5%,-11%,2,12,-13
Cc1ccsc1C(=O)C1CCCN(Cc2cccn2-c2ccc(Cl)cn2)C1 (centres undefined),5%,23µM*,26µM*,-8,.,-76*
Cc1cc(C(=O)OCC(=O)Nc2ccc(F)cc2[N+](=O)[O-])c2ccccc2n1,2%,8%,-12%,-6,3,34
Cc1cccc(C)c1-n1nnnc1C(c1ccnc2ccccc12)N1CCCC1 (centres undefined),.,?,?,8,-10,1
O=C(c1ccc2snnc2c1)N1CCN(c2ccccn2)CC1,0%,-4%,-9%,7,-6,-85*
CCn1c(=O)c(C(=O)Nc2cc(OC)c(OC)c(OC)c2)nc2ccccc21,-2%[12.3 µM],1%,-28%,.,.,.
Cc1cc(N/N=C/c2c[nH]c3ccccc23)c2ccccc2n1,6%,4%,-19%,15,1,12

# Compound activity: PubChem BioAssay, National Center for Advancing Translational Sciences (NCATS)
